Assay [1] in a line: Viability qHTS for spleen associated tyrosine kinase inhibitor (SYKi) naive MV4-11 cells (AID 1963823). Note: nearly all actives have a fitted effect of over 40% in size. The essentials: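 CellTiter-Glo luminescence, 10 min room-temperature incubation, gave viability. Cells: naive MV4-11 (500/well), treated 72 hr at 37 C, 5% CO2.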
A general note: In qHTS, concentration-response curves come from the screen itself.

Assay [2] is described as follows: Viability qHTS for spleen associated tyrosine kinase inhibitor (SYKi) drug resistant MV4-11 cells (AID 1963824). Note: nearly all actives have a fitted effect of over 35% in size. The gist of the method:
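SYK inhibitor-resistant MV4-11 AML cells, 500 per well, added to predispensed compounds and incubated 72 hr at 37 C, 5% CO2. Viability measured by CellTiter-Glo luminescence after 10 min at room temperature.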

Assay [3] in a line: Quantitative highthroughput screen to assess conditional lethalithy of SEM cells grown in Human Plasma-Like Medium with dialyzed fetal bovine serum (HPLM+ds) (AID 1963882). Note: nearly all actives have a fitted effect of over 35% in size. The gist of the method:
(§1)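 Each medium arm—HPLM with 10% dialyzed FBS, or RPMI1640 with 5 mM glucose and 10% untreated or dialyzed FBS—was screened against an 11-point, 3-fold compound titration for 48 h at 37 °C, with CellTiter-Glo luminescence as endpoint.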

Assay [4] is described as follows: Quantitative highthroughput screen to assess conditional lethalithy of SEM cells grown in RPMI1640 with dialyzed fetal bovine serum (RPMI+ds) (AID 1963884).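 For Viability: series mostly up to about 46 µM; 100% = DMSO control wells and 0% = empty wells without cells.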 Note: nearly all actives have a fitted effect of over 35% in size. The gist of the method: as §1
Assay [5] in a line: Cellular viability qHTS for adrenocortical cancer (ACC) cell line SW-13 (AID 1963989).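 For activity (max response): cells grown in serum-free medium with ITS supplement; % is set by controls: 0 for no effect and ±100 for the full control effect.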 Note: nearly all actives have a fitted effect of over 65% in size. The conditions noted are these: SW-13 ACC cells viability, CellTiter-Glo, 48 h; activity (max response): stronger effect = lower value. The essentials: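 Compound titrations (up to 46 uM final, in DMSO) were applied to SW-13 cells for 48 h at 37C/5% CO2. Reading used CellTiter-Glo after 20 min at room temperature; fitted curves yielded IC50 and efficacy.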

Assay [6] in a line: Cellular viability qHTS for adrenocortical cancer (ACC) cell line NCI-H295R (AID 1963990). Note: nearly all actives have a fitted effect of over 60% in size. The gist of the method: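 Readout: CellTiter-Glo luminescence, 20 min RT. Exposure: 48 h, 37C/5% CO2. Cells: NCI-H295R, ITS-DMEM serum-free. Range: up to 46 uM. Analysis: 4PL fit, IC50 plus efficacy.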
Assay [7] can be described thus: Quantitative highthroughput screen to assess conditional lethalithy of SEM cells grown in RPMI1640 with unreated serum (RPMI+s) (AID 1963883).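 For Viability: 100% = DMSO wells and 0% = empty wells without cells.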 Note: nearly all actives have a fitted effect of over 35% in size. The essentials:
as §1

Structures are written as SMILES. Values joined by “and” are separate entries in the source; they are usually repeats but may differ in a detail not shown here. Equal values may be shown once. Results filed as inconclusive are left out. Some compounds were tested as several samples or in several runs, with calls that do not always agree. Active and inactive are the calls of the source. Calls come from the whole dose curve; as a rule, active = well fitted curve in the direction sought with a large enough effect; inconclusive = small, poorly fitted or top-dose-only effect, or another doubt; inactive = no such curve, though single readings can be large; an effect the other way counts as inactive or inconclusive.
Potency is the fitted concentration of half-maximal effect.

With `Cc1ccc(C(N)=O)cc1Nc1nccc(-c2cn(C(C)C)c3cnccc23)n1`, the Potency in assay [1] was 23.1 nM (active); in assay [2], 51.7 nM (active); in assay [3], 3.32 µM (active); in assay [4] it was 2.09 µM (active); in assay [5] it was 8.91 µM (active); in assay [6] it was 12.6 µM (active).

In the case of `CN(C)CCN1C(=O)c2cccc3cc(NC(N)=O)cc(c23)C1=O`, the Potency was 4170 nM (active) in assay [1], 4170 nM (active) in assay [2] and 17.8 µM (active) in assay [5].

Consider `COc1cc(Oc2ccnc3cc(OC)c(OC)cc23)ccc1NC(=O)NC(C)c1nccs1` (stereo unspecified), for which the Potency entry is “inactive and 7.42 µM (active)” in assay [1]; 14800 nM (active) in assay [2]; 33.2 µM (active) in assay [7]. Moreover, the activity (max response) in assay [5] is 0.628% (inactive).

On to `CN1CCCC(n2nc(Cc3ccc(Cl)cc3)c3ccccc3c2=O)CC1` (stereo unspecified), for which the Potency is 10600 nM (active) in assay [1], 26600 nM (active) in assay [2] and 18.4 µM (active) in assay [6]. Further, the Potency entry in assay [7] and in assay [4] was “inactive” throughout.

As for `CCCCN(CCCC)CCCOC(=O)c1ccc(N)cc1`, the Potency entry in assay [1] and in assay [2] was “inactive” throughout. In addition, the activity (max response) in assay [5] was -3.65% (inactive).

For `CC1=C(CC(=O)O)c2cc(F)ccc2/C1=C\c1ccc(S(C)=O)cc1` (stereo unspecified), the Potency result in assay [1] and in assay [2] was “inactive” each time. Besides, in assay [5], the activity (max response) was 1.22% (inactive).

Regarding `O=C(/C=C/C#Cc1cccc(NS(=O)(=O)c2ccccc2)c1)NO`, the Potency is 407 nM (active) in assay [1], 363 nM (active) in assay [2] and 8.02 µM (active) in assay [5].

`C/C(=N\NC(=O)c1cccc(S(=O)(=O)N2CCOCC2)c1)c1cc(Cl)ccc1O`: the Potency is 525 nM (active) in assay [1], 742 nM (active) in assay [2] and 8.91 µM (active) in assay [5].

On to `CN1[C@@H]2CCC[C@H]1CC(NC(=O)c1nn(C)c3ccccc13)C2` (stereo partly specified), for which the Potency entry in assay [1] and in assay [2] was “inactive” in each case. The activity (max response) in assay [5] is 2.83% (inactive).

`Oc1cc(O)cc(/C=C/c2ccc(O)c(O)c2)c1`: the Potency was 5.9 µM (active) and 5.17 µM (active) in assay [1]; 5.9 µM (active) and 2.59 µM (active) in assay [2]. Moreover, the activity (max response) in assay [5] is -23.2% (inactive).

For the origin of these results see PubChem BioAssay (NCATS).
